Results on 22 molecules are retold here after PMC4336329 (PLoS ONE, 2015).

Molecules are shown by their SMILES. About 14,000 (4.5%) of roughly 310,000 compounds showed an effect of 50% or more. The effect is printed as a negative number. The sample holds strong results, similar compounds and a random draw of the others, so the mix is not that of the screen.
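Note: peak tail current of the secondary pulse compared with the same well before compound.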

The test deals with human ether-à-go-go-related gene (hERG) potassium channel (human, UniProt Q12809). Nature of the test: primary screen, population patch clamp on CHO cells stably expressing hERG; higher = less effect of the substance.
human ether-à-go-go-related gene (hERG) potassium channel, sequence (Q12809 whole entry, looked up): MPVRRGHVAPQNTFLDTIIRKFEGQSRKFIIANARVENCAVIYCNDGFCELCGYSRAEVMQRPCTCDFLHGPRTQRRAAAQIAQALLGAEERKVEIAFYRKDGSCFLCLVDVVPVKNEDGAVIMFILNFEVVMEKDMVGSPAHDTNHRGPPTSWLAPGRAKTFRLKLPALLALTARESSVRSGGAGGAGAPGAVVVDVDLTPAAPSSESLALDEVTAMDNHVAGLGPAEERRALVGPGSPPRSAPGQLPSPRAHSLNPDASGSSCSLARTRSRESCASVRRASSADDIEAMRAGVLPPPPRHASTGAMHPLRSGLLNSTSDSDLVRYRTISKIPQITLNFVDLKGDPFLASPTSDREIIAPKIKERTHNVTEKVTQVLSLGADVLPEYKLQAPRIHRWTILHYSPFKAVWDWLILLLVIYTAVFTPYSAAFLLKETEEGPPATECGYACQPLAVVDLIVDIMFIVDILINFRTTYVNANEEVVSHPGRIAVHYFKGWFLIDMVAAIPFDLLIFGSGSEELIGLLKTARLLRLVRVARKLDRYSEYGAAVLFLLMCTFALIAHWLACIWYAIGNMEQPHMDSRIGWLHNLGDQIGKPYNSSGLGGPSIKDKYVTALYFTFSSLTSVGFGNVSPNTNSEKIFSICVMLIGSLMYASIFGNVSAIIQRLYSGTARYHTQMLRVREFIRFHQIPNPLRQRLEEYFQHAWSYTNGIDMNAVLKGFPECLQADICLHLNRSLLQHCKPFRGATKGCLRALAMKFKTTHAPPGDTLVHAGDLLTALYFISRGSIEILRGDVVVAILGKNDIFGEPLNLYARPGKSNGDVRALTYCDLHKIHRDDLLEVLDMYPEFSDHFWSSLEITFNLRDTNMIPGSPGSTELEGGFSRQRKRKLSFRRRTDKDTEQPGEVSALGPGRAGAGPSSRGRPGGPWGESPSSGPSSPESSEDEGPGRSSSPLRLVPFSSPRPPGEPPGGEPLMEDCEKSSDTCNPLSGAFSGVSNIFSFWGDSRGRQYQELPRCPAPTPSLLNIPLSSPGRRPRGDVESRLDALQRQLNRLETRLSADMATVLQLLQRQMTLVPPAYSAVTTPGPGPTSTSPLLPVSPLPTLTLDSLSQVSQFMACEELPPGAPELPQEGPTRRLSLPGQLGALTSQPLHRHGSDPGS
As to `S=C(NC1CCCCC1)N1CCc2ccccc2C1`, the “hERG current change (%, negative = inhibition) at 10uM” value is given as -5.33%.

Turning to `O=C(c1ccc2c(c1)OCCO2)N1CCN(c2ccc([N+](=O)[O-])cc2)CC1`, the “hERG current change (%, negative = inhibition) at 10uM” value was -47.1%. Consider `Cc1ccc(C2(CCNCc3ccc(N(C)C)cc3)CCOC(C(C)C)C2)cc1` (stereo not shown), for which the “hERG current change (%, negative = inhibition) at 10uM” value is reported as -64.1%.

As for `Cc1oc(-c2cccc(F)c2)nc1CN1CCCCC1CCn1cccn1` (stereo not shown), the “hERG current change (%, negative = inhibition) at 10uM” value is listed as -73.1%. Take `CCN(Cc1nc2ccccc2c(=O)[nH]1)Cc1nc2cc(OC)c(OC)cc2c(=O)[nH]1`: the “hERG current change (%, negative = inhibition) at 10uM” value is given as 14.9%.

`COc1ccccc1C(=O)NCCC(=O)N(Cc1ccco1)Cc1cccs1`: the “hERG current change (%, negative = inhibition) at 10uM” value stood at -21.3%.

`O=C1CC(N(C(=O)c2ccco2)c2cccc(Cl)c2)C(=O)N1c1cccc(Cl)c1` (stereo not shown): the “hERG current change (%, negative = inhibition) at 10uM” value is recorded as -19.7%. To `COc1ccc(C(=O)C2CCCN(Cc3cccn3-c3nccs3)C2)cc1F` (stereo not shown) belongs -83.5%. To `CCCc1cc(=O)oc2cc(C)cc(OCC(=O)NCc3cccnc3)c12` belongs -44.4%; to `O=C(NC1CCCCC1)C1COc2ccccc2O1` (stereo not shown), -7.19%.

Consider `CN(C)c1ccc(P(=O)(COc2ccc([N+](=O)[O-])cc2)c2ccc(N(C)C)cc2)cc1`, for which the “hERG current change (%, negative = inhibition) at 10uM” value worked out at -41.9%. As for `CCCc1cc(NCCCN2CCOCC2)n2c(nc3ccccc32)c1C#N`, the “hERG current change (%, negative = inhibition) at 10uM” value is given as -75.7%.

For `C/C(=N\NC(=O)c1ccc(NS(=O)(=O)c2cccs2)cc1)c1ccc(O)cc1O`, the “hERG current change (%, negative = inhibition) at 10uM” value was -0.956%. To `COc1ccc(NC(=O)N2C[C@@H]3C[C@@H](C2)c2cccc(=O)n2C3)cc1` belongs 7.74%. Regarding `Fc1ccc(CN2CCN(c3ncnc4scc(-c5ccccc5)c34)CC2)cc1`, the “hERG current change (%, negative = inhibition) at 10uM” value is given as -39.9%. To `Cc1nnc(SCC(=O)Nc2ccccc2)n1CCc1ccccc1` belongs -33%. Take `CCCCCCn1c(=O)c(C(=O)Nc2nnc(C)s2)c(O)c2ccccc21`: the “hERG current change (%, negative = inhibition) at 10uM” value was found to be -1.74%. To `Cc1ccc(Nc2nc(N)nc(CN3CCN(C(=O)c4ccco4)CC3)n2)cc1Cl` belongs -74%. On to `CC(=O)N1c2ccc(S(=O)(=O)NC(CC(=O)O)c3ccc(Br)cc3)cc2CC1C` (stereo not shown), for which the “hERG current change (%, negative = inhibition) at 10uM” value worked out at 22.3%. Turning to `Cl.c1ccc(COc2ccccc2CNCc2cccnc2)cc1`, the “hERG current change (%, negative = inhibition) at 10uM” value is -8.89%. To `CC(=O)N1N=C(c2ccccc2)CC1c1cn(Cc2ccccc2)c2ccccc12` (stereo not shown) belongs -13.6%. The value for `COc1ccc(OCc2nc(C#N)c(NCCCn3ccnc3)o2)cc1` was -43.4%.
